From PubChem BioAssay AID463173 (ICCB-Longwood Screening Facility, Harvard Medical School, 2010) come the findings set out here.

The campaign covered roughly 52,000 compounds. About 4,300 (8.3%) were called active. The entries come from a sample that favours actives as a whole. A number with no mark means an inactive call. Rule as the data show it: active = survival mostly below about 52% (no sharp cut-off); inactive = mostly above about 56%.

The test system of this test is DeltatarO mutant. The test can be described thus: growth inhibition of S. aureus wild type versus tarO mutant, primary screen, teichoic acid synthesis inhibitors, RN4220, OD600 (AID 463173). Conditions: OD600, 18 h, active compounds read low, screened at 18.75 µg/mL (by protocol).
For the molecule `CCCNS(=O)(=O)c1cc(-c2nn3c(C)nnc3c3ccccc23)ccc1C`, the survival is 61%. The figure for `Cc1ccc(Cl)cc1N1CCN(C(=O)C2CCN(S(=O)(=O)Cc3ccccc3)CC2)CC1` is 72%; for `Cc1nn(CCCC(=O)NCc2ccccc2)c(=O)c2cc3sccc3n12` it is 76%. Consider `O=C(CCS(=O)(=O)c1ccc(Br)s1)Nc1c(F)cccc1F`, for which the survival is 128%. The figure for `CCCOc1ccc(C(=O)NCC(c2ccc(OC)cc2)N2CCCCC2)cc1` (configuration not stated) is 84%; for `COc1ccc(/C=C(\C#N)c2nc(-c3cc4ccccc4oc3=O)cs2)cc1OC` it is 65%; for `Cc1ccccc1C(=O)Nc1ccc2oc(-c3ccc(Cl)c(Cl)c3)nc2c1` it is 64%. The figure for `CCCCNC(=O)CSc1nc2cc3c(cc2c(=O)n1CCCCCC(=O)NCc1ccc(OC)cc1)OCO3` is 79%; for `Cc1ccc(S(=O)(=O)CCc2nnc(NC(=O)CCCC(=O)Nc3cc(C)on3)s2)cc1` it is 104%; for `COc1ccc(Br)cc1S(=O)(=O)Nc1cc(-c2cn3ccccc3n2)ccc1C` it is 43% (active). The figure for `CCOc1ccc(N(Cc2ccccc2)C(=O)c2nc(SC)ncc2Cl)cc1` is 72%; for `CCOc1ccc(N(Cc2ccccc2)C(=O)c2nc(S(C)(=O)=O)ncc2Cl)cc1` it is 24% (active); for `CCc1nnc2c3ccccc3nc(Nc3ccc(C(C)=O)cc3)n12` it is 78%. With `O=C(Nc1ccc(Cl)cc1F)c1cc(S(=O)(=O)NCc2ccc3c(c2)OCO3)ccc1F`, the survival is 77%. `Cc1ccc(NC(=O)CCCn2nc(C)c3c(C)n(-c4ccccc4)nc3c2=O)c(Cl)c1`: the survival was 89%. As to `CCOc1cc(C2c3c(oc4cc(C)cc(C)c4c3=O)C(=O)N2CCO)ccc1O` (configuration not stated), the survival was 68%. The figure for `Cc1ccc(S(=O)(=O)N(CCc2ccccc2)CC(=O)Nc2ccc(Br)cc2)cc1` is 75%; for `Cc1cc(-n2ccnc(NCCc3ccc(S(N)(=O)=O)cc3)c2=O)ccc1Br` it is 94%; for `Cc1c(Cl)cccc1NC(=O)Cn1c(CCC(=O)O)ccc1-c1cccs1` it is 50%.

For the molecule `COc1cc(NC(=O)CC2C(=O)N(c3ccc(Cl)cc3)C(=O)N2Cc2cccs2)cc(OC)c1` (configuration not stated), the survival is 85%. The figure for `Cn1c(C(=O)NCc2cccc(Cl)c2)cc2oc3ccccc3c21` is 85%; for `Cc1ccc(CN2C(=O)SC(Nc3ccccc3)C2=O)cc1` (configuration not stated) it is 40% (active); for `COc1ccc(-c2noc(CN(C(=O)COc3cc(C)c(Br)c(C)c3)C(C)C)n2)cc1` it is 31% (active). The figure for `Cc1cc(C)c(NC(=O)CSc2nccn2Cc2ccco2)c(C)c1` is 76%; for `CCOC(=O)c1c(NC(=O)/C=C/c2ccc(OC)cc2)sc2c1CCC(C)C2` (configuration not stated) it is 23% (active). As for `CCCCOC(=O)c1ccc(Nc2nc3ccccc3c3nnc(C)n23)cc1`, the survival was 25% (active). The figure for `COc1ccc(-c2nc(-c3cc4cc(Br)ccc4oc3=O)cs2)cc1` is 78%. The figure for `COc1ccc(CCC(=O)NCCc2csc(-c3ccc(C(F)(F)F)cc3)n2)cc1` is 73%; for `COc1ccc(S(=O)(=O)c2nnn(-c3ccc(C)c(Cl)c3)c2C)cc1` it is 99%; for `COc1ccc(C(=O)NCC(c2cccnc2)N2CCc3ccccc32)cc1OC` (configuration not stated) it is 57%. The figure for `O=S(=O)(Nc1ccc2nc(-c3ccc(F)cc3)oc2c1)c1ccccc1` is 32% (active).

In the case of `COc1ccc(-c2noc(=O)n2Cc2ccccc2)cc1`, the survival is 75%. The figure for `COc1ccc(OC)c(N=c2oc3cc(O)ccc3cc2C(=O)Nc2ccccn2)c1` is 70%; for `COc1ccc(/C=C/C(=O)Nc2ccc3nc(N4CCC(C)CC4)cc(C)c3c2)cc1OC` it is 51%. Take `COc1ccccc1CC(=O)Nc1ccc2nc(Nc3cccc(C(F)(F)F)c3)cc(C)c2c1`: the survival was 92%. The figure for `CCCOC(=O)c1c(NC(=O)C2c3ccccc3Oc3ccccc32)sc2c1CCCC2` is 77%; for `Cc1cccc(N2CCN(C(=O)CN3C(=O)COc4ccc(S(=O)(=O)N5CCCC5)cc43)CC2C)c1` (configuration not stated) it is 77%. The figure for `CCN(C(=O)c1cn(-c2ccc(OC)cc2)c(=O)c2ccccc12)c1cccc(Cl)c1` is 103%; for `CCOc1ccc(CC(=O)NCCc2csc(-c3ccc(C(F)(F)F)cc3)n2)cc1` it is 77%; for `Cc1ccc(NC(=O)c2cc(-c3ccc4c(c3)OCO4)on2)cc1` it is 75%. In the case of `COc1ccc(Cl)cc1-n1nnc(-c2nsc(NC(=O)c3ccccc3Cl)n2)c1C`, the survival was 23% (active).

For `CCOC(=O)c1c(NC(=O)c2cc(-c3cccc(Cl)c3)on2)sc(C)c1C`, the survival is 56% (active).

For `CCC1CCCCN1C(=O)Cn1c(=O)n(CC2CCC(C(=O)NC)CC2)c(=O)c2sccc21` (configuration not stated), the survival is 102%. The figure for `COc1cccc(CNc2nc3c(-c4cccc(C)c4)nnn3c3ccccc23)c1` is 96%.

On to `COc1cc(OC)cc(C(=O)Nc2cc(-c3nc4ccccc4s3)ccc2OC)c1`, for which the survival was 42% (active).

Consider `CC(=O)N1CCc2c(sc(NC(=O)CSc3ccc(C)cc3)c2-c2nc3ccccc3s2)C1`, for which the survival is 92%.

Regarding `O=C(COc1ccc(Cl)cc1)Nc1nnc(S(=O)(=O)N2CCCCCC2)s1`, the survival is 55% (active). The figure for `Cc1ccccc1-n1nc(CO)c(C(=O)NCc2cccs2)n1` is 79%. The figure for `COCCNC(=O)CCCn1c(SCC(=O)c2ccc(Br)cc2)nc2c(sc3ccccc32)c1=O` is 68%; for `COc1cc2c(cc1OC)C(COc1ccc3c(C)cc(=O)oc3c1)N(C(=O)Cc1ccc(F)cc1)CC2` (configuration not stated) it is 80%; for `Cc1cc(C)cc(NC(=O)CCCc2nc(-c3ccccc3Cl)no2)c1` it is 89%. The figure for `COc1ccc(C2c3c(oc4ccc(F)cc4c3=O)C(=O)N2Cc2ccc3c(c2)OCO3)cc1` (configuration not stated) is 59%.

On to `CCOc1ccccc1NC(=O)N(C)CCc1c(C)nn(CC)c1C`, for which the survival was 120%. The figure for `CC(=O)N1CCCc2cc(S(=O)(=O)N3CCC(C(=O)N(Cc4ccccc4)C(C)C)CC3)ccc21` is 76%. The figure for `Cc1ccccc1CN1c2ccccc2-c2nc(SCC(=O)Nc3cc(F)ccc3F)ncc2S1(=O)=O` is 89%; for `O=C(O)c1ccccc1NC(=O)N1c2ccccc2Sc2ccccc21` it is 40% (active); for `CC(CCc1ccccc1)NC(=O)Cn1c(=O)nc(-c2ccccc2)c2cc(Cl)ccc21` (configuration not stated) it is 80%. The figure for `CC(C)(C)C1CCc2c(sc(NC(=O)c3noc4c3CCCC4)c2C#N)C1` (configuration not stated) is 53%; for `Cn1c(=O)c2c(-c3ccc(Br)cc3)n(CCc3ccccc3)cc2n(C)c1=O` it is 89%.

Take `Cc1cc2oc(C(=O)N(Cc3ccc(Cl)cc3)Cc3ccco3)c(C)c2cc1Cl`: the survival is 64%. The figure for `COc1ccc(CNC(=O)c2cc3c(=O)n(Cc4ccc(OC)cc4)ccc3nc2C)cc1` is 66%; for `O=C(Nc1c(C(=O)Nc2ccccc2F)oc2ccccc12)c1cc2ccccc2o1` it is 37% (active); for `Cc1ccc(-c2nc3cc(Cl)ccc3o2)cc1NC(=O)c1cc([N+](=O)[O-])ccc1N1CCOCC1` it is 57%. The figure for `COc1ccccc1C(=O)N(Cc1ccco1)Cc1ccccc1F` is 60%; for `COc1cccc(CNC(=O)Cn2c(=O)ccc3cc(S(=O)(=O)N4CCC(C)CC4)ccc32)c1` it is 99%. The figure for `Cc1ccc(C(=O)CC2(O)C(=O)N(Cc3ccccc3F)c3ccccc32)cc1` (configuration not stated) is 60%; for `Cc1cc(NC(=O)CSc2nc3c([nH]c4ccccc43)c(=O)n2-c2cccc(Cl)c2)no1` it is 73%; for `COc1cccc(N2CC(NC(=O)C3CCCCC3)CC2=O)c1` (configuration not stated) it is 144%.

Turning to `O=C(Nc1cccc(F)c1)C1CCCN(S(=O)(=O)c2cccc3cccnc23)C1` (configuration not stated), the survival is 70%. The figure for `CC1CCN(S(=O)(=O)c2ccc3c(c2)oc(=O)n3CC(=O)O)CC1` is 0% (active); for `COc1cccc(C(=O)Nc2ccccc2-c2nc(-c3ccc(C)cc3)no2)c1` it is 48% (active). The figure for `CCCCCC1CC(CC(=O)Nc2nncs2)C(=O)O1` (configuration not stated) is 110%; for `CCOCCCNC(=O)c1ccc(-n2c(-c3ccccc3)cc3c2CCCC3)cc1` it is 69%; for `COc1ccc(C)cc1NC(=O)c1cc(S(=O)(=O)N2CCC(C)CC2)ccc1F` it is 98%. The figure for `Cc1ccc(OCC(=O)Nc2c(Cl)ccc3nsnc23)cc1C` is 71%; for `COc1ccc(NC(=O)c2ccco2)cc1NC(=O)COc1ccccc1` it is 45% (active); for `CC1CC(C)CN(C(=O)c2ccc(Cl)cc2)C1` (configuration not stated) it is 96%. On to `Cc1cccc(N2CCN(C(=O)c3cc4c(=O)oc5ccccc5c4s3)CC2)c1C`, for which the survival was 66%. The figure for `Cc1ccc2onc(CC(=O)N(C)c3ccccc3)c2c1` is 52%; for `COc1ccc(C2CC(=O)c3c([nH]c(C(=O)OC4CCCC4)c3C)C2)cc1OC` (configuration not stated) it is 128%; for `Cc1ccc(-n2nc3c(=O)n(C(C)C(=O)NCc4ccccc4C)nc(C)c3c2C)cc1` (configuration not stated) it is 94%. With `COc1ccc(-c2nc3cc(NC(=O)c4cc5ccccc5o4)ccc3o2)cc1`, the survival is 62%. The figure for `CCc1ccc(NC(=O)C2(c3cccs3)CCOCC2)cc1` is 73%.

Turning to `CCSc1nc2sc3c(c2c(=O)n1-c1ccc(C)c(Cl)c1)CCN(C(C)=O)C3`, the survival is 61%. The figure for `COc1ccc(C(=O)N2CC(=O)Nc3ccc(C)cc3C2c2ccccc2)cc1OC` (configuration not stated) is 61%. For `Cc1ccc(NC(=O)Cn2nnc(-c3nc(-c4ccncc4)no3)c2N)c(C)c1`, the survival is 92%. With `Cc1ccc(NC(=O)Cn2c(=O)n(CCc3ccccc3)c(=O)c3c4c(sc32)CCCC4)cc1C`, the survival was 97%. The figure for `CCOc1ccc(NC(=O)c2ccc(-c3ccccc3)s2)cc1` is 86%; for `Cn1cc(S(=O)(=O)c2cccc(Cl)c2)c(=O)c2cc(F)c(N3CCN(c4ccc(F)cc4)CC3)cc21` it is 70%; for `CCOc1ccccc1C(=O)Nc1cccc(-c2nc3ccccc3s2)c1` it is 41% (active). The figure for `Cc1cccc(N(C)S(=O)(=O)c2cc(-c3cnc(C4CC4)o3)ccc2C)c1` is 100%. The figure for `O=C(NCc1ccccc1)c1nc(S(=O)(=O)Cc2ccccc2)ncc1Cl` is 18% (active).

As to `CC(=O)c1ccc(NC(=O)CCCc2nc(-c3cccc(C)c3)no2)cc1`, the survival is 69%. The figure for `O=c1oc2ccccc2cc1-c1cn2cc(Cc3cc(Cl)ccc3Cl)sc2n1` is 52% (active); for `COc1ccccc1-c1nc(CNC(=O)Nc2ccccc2)c(C)o1` it is 98%; for `CC(C)CCNC(=O)C(=O)Nc1c2c(nn1-c1ccccc1)CS(=O)(=O)C2` it is 77%.

In the case of `CC(C)c1ccc(OC(=O)c2cc(-c3ccc4c(c3)OCCO4)on2)cc1`, the survival is 8% (active).
